Sampled rows, rich in hits. Any-hit rate of the full collection: about 7.4%.
Rab9 promoter act = Rab9 promoter activation; Huh7 Rab9 promoter-luciferase reporter, luminescence, 24 h; Potency, µM (top dose mostly 9.22 µM), hits mostly activators; 320,000 compounds, 2.8% hits; AID 485297; also: nearly all actives have a fitted effect of over 60% in size
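Huh7 reporter line, Rab9 promoter upstream of luciferase. Compound exposure 24 h at 37 °C in reduced-serum medium with 10% FBS. Read-out: luminescence.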
SMN2 splice enh = SMN2 splice variant enhancement; HEK293 SMN2-luciferase splicing reporter, luminescence, 30-36 h; Potency, µM (titrated, usually from 46.1 µM), actives largely listed as activators; 210,000 compounds, 2.8% hits; AID 1458; also: nearly all actives have a fitted effect of over 55% in size
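HEK293 cells carry an SMN2 minigene-luciferase reporter in which exon 7 inclusion puts luciferase in frame. Cells were seeded at 2000 cells/well, attached for 10-12 hours, then exposed to compounds for 30-36 hours at 37C before ONE-Glo luminescence.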
NPC1 promoter act = activates the NPC1 promoter; Huh7 NPC1 promoter luciferase reporter, 24 h; Potency, µM (series often up to 9.22 µM), most hits filed as activators; 320,000 compounds, 2.4% hits; AID 485313; also: nearly all actives have a fitted effect of over 60% in size
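In 1536-well qHTS, Huh7 cells harboring an NPC1 promoter–luciferase construct received compound for 24 h; activation was quantified by luminescence following luciferase reagent addition.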
KinaseGlo FLuc = blocks Kinase-Glo luciferase, a counter-screen artifact. Q27757. Kinase-Glo luciferase, ATP luminescence, 8 min. Potency, µM (series often up to 38.3 µM), hits mostly inhibitors. 200,000 compounds, 0.28% hits. AID 1379; also: nearly all actives have a fitted effect of over 60% in size
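Kinase-Glo luciferase light output from ATP and luciferin was measured with 10 uM ATP, within the enzyme's linear range. Buffer: 50 mM imidazole pH 7.2, 50 mM KCl, 7 mM MgCl2, 0.01% Tween 20, 0.05% BSA; luminescence read after 8 min at ambient temperature.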
ELG1 genotoxic = induces genotoxicity in HEK293T cells with luciferase-tagged ELG1 | AID 504466 | 330,000 compounds, 1.3% hits | HEK293T ELG1-luciferase reporter, luminescence, 16 h | Potency, µM (doses to about 46 µM), most hits filed as activators; also: nearly all actives have a fitted effect of over 60% in size
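DMSO vehicle served as control against compound-treated ELG1-luciferase HEK293T cells; exposure lasted 16 hr at 37 °C and 5% CO2, followed by ONE-Glo luminescence detection after 30 min.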
FLuc modulator = inhibits or activates purified firefly luciferase, miR-21 counter-screen. 360,000 compounds, 6.9% hits. P08659. purified FLuc, Km substrates, luminescence inhibition. Potency, µM (highest dose often 57.5 µM), actives largely listed as inhibitors; also: nearly all actives have a fitted effect of over 55% in size
Target sequence (P08659 whole entry, looked up): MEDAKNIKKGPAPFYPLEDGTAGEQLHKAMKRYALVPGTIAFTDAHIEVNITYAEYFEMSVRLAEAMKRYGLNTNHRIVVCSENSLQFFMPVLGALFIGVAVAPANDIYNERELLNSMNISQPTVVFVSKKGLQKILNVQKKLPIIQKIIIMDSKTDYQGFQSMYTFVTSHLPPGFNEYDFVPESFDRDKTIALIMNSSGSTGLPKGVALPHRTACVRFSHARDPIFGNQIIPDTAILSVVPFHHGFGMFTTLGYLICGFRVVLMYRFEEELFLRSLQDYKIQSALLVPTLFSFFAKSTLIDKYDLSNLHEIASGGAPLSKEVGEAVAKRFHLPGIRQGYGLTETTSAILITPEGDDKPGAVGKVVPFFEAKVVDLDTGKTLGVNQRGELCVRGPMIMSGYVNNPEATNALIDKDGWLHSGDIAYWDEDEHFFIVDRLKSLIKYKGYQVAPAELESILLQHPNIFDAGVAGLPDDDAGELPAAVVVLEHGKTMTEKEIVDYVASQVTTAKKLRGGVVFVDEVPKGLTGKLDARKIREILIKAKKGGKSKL
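Purified P. pyralis luciferase (10nM final) with 10uM D-luciferin and 10uM ATP (Km levels) in 50mM Tris acetate pH 7.5, 10mM Mg acetate, 0.01% Tween-20, 0.05% BSA; qHTS 6-point titration, ~60 µM downward; luminescence read.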
Large screens that a line does not name were inactive. Calls follow the shape of the dose curve; as a rule, active = well fitted curve in the direction sought with a large enough effect; inconclusive = small, poorly fitted or top-dose-only effect, or another doubt; inactive = no such curve, though single readings can be large; an effect the other way counts as inactive or inconclusive.

COc1ccccc1OC(=O)CCN1c2ccccc2Sc2ccccc21	none
COc1cc(CCN2C(=O)c3cccc4cccc(c34)C2=O)c(S(=O)(=O)NCCO)cc1OC	FLuc modulator 13µM (no result: SMN2 splice enh, KinaseGlo FLuc)
CCN(CC)CCCNC(=O)Cn1nc(C)n2c(cc3sccc32)c1=O	none (no result: Rab9 promoter act, NPC1 promoter act, KinaseGlo FLuc, ELG1 genotoxic)
CCN(CC(=O)Nc1cccc(S(=O)(=O)N2CCOCC2)c1)Cc1ccccc1	none (no result: SMN2 splice enh, KinaseGlo FLuc)
Cc1ccnc(NC(=O)Nc2cccc(F)c2)n1	Rab9 promoter act 1.1µM, SMN2 splice enh 11µM, NPC1 promoter act 2.2µM, ELG1 genotoxic inconclusive, FLuc modulator 7.6µM
CCOn1c(=O)c(-c2ccc(Br)cc2)[n+]([O-])c2ccccc21	none (no result: SMN2 splice enh, KinaseGlo FLuc)
CC(C)c1ccc(C(=O)Nc2cccc3cccnc23)cc1	FLuc modulator 9.5µM (no result: Rab9 promoter act, NPC1 promoter act, KinaseGlo FLuc, ELG1 genotoxic)
COc1ccc(-c2cc(C(=O)N3CCOCC3)c3cc(C)ccc3n2)cc1	FLuc modulator 17µM
O=c1cc(COc2ccc(Cl)cc2Cl)nc2scc(-c3ccccc3)n12	none (no result: Rab9 promoter act, NPC1 promoter act, KinaseGlo FLuc, ELG1 genotoxic)
CN1C(=O)/C(=C/C=C2\SCCN2C)SC1=S	Rab9 promoter act 3.16µM, SMN2 splice enh 2.51µM, NPC1 promoter act 2.51µM, ELG1 genotoxic inconclusive, FLuc modulator 1.9µM
O=C(Nc1cc(C(F)(F)F)ccc1N1CCCC1)C1CCCO1 (stereo not drawn)	none (no result: SMN2 splice enh, KinaseGlo FLuc)
O=C(Nc1ccc2nc(SCC(=O)N3CCOCC3)sc2c1)c1ccc(F)cc1	FLuc modulator 21µM (no result: Rab9 promoter act, SMN2 splice enh, NPC1 promoter act, KinaseGlo FLuc, ELG1 genotoxic)
CN(Cc1ccccc1)C(=O)Cn1c(=O)c2cccn2c2ccc(F)cc21	none (no result: Rab9 promoter act, SMN2 splice enh, NPC1 promoter act, KinaseGlo FLuc, ELG1 genotoxic)
CSc1ccc(-c2nc3cnccn3c2Nc2ccc3c(c2)OCO3)cc1	FLuc modulator 19µM
Cc1sc(N/N=C/c2ccco2)nc1-c1ccccc1	ELG1 genotoxic inconclusive, FLuc modulator 9.53µM
Cc1onc(-c2c(Cl)cccc2Cl)c1C(=O)N[C@H]1C(=O)N2[C@H]1SC(C)(C)[C@H]2C(=O)O	none (no result: Rab9 promoter act, NPC1 promoter act, ELG1 genotoxic, FLuc modulator)
CCOC(=O)c1ccc2nc(NC(=O)c3cccs3)sc2c1	Rab9 promoter act 0.5µM, SMN2 splice enh 4µM, NPC1 promoter act 0.71µM, ELG1 genotoxic inconclusive, FLuc modulator 1.2µM
O=C(COC(=O)c1ccco1)Nc1ccc(Br)cc1	FLuc modulator 9.5µM
O=C(Nc1ccncc1)c1ccc2c(c1)OCCO2	FLuc modulator 16.9µM
CCN(CC(=O)Nc1cc(Cl)ccc1C)C(=O)CCS(=O)(=O)c1ccc(C)cc1	none (no result: SMN2 splice enh, KinaseGlo FLuc)
O=C(O)c1ccccc1NN=C1CCCCC1	Rab9 promoter act inconclusive, NPC1 promoter act inconclusive, ELG1 genotoxic inconclusive, FLuc modulator 11µM (no result: SMN2 splice enh)
COc1cc(C(=O)Nc2ccc3nc(N4CCN(C)CC4)cc(C)c3c2)cc(OC)c1OC	FLuc modulator 23.9µM (no result: SMN2 splice enh, KinaseGlo FLuc)
O=C(/C=C/c1ccco1)Nc1ccc(-c2nc3ccccc3[nH]2)cc1	SMN2 splice enh 3.5µM
COc1cc(C(=O)N=c2sc3ccccc3n2C)cc(OC)c1OC	Rab9 promoter act inconclusive, FLuc modulator inconclusive
N/C(=N\OC(=O)CC1CCCCC1)c1ccc([N+](=O)[O-])cc1	FLuc modulator inconclusive
C/C(=N\Nc1nnc(-c2ccccc2)c(-c2ccccc2)n1)c1cccc([N+](=O)[O-])c1	ELG1 genotoxic 21µM, FLuc modulator 13µM
Cc1ccc(NC(=O)CCSc2ccccn2)cc1	Rab9 promoter act 3.16µM, SMN2 splice enh 14.1µM, NPC1 promoter act 3.55µM, ELG1 genotoxic inconclusive, FLuc modulator 6.01µM
CCC(=O)Nc1ccc(-c2cc3ccccc3oc2=O)cc1	Rab9 promoter act inconclusive, SMN2 splice enh 8.9µM, NPC1 promoter act inconclusive, ELG1 genotoxic 3.7µM, FLuc modulator 7.6µM
Cc1ccc(S(=O)(=O)CC(=O)Nc2nc3ccccc3s2)cc1	none (no result: SMN2 splice enh, KinaseGlo FLuc)
O=C(O)Cn1nc(-c2ccccc2)cc1-c1ccccc1	none (no result: SMN2 splice enh, KinaseGlo FLuc)
COC(=O)C1=C(C)NC(=O)/C1=C\c1cc(C)n(-c2ccccc2)c1C	Rab9 promoter act inconclusive, FLuc modulator 11µM
O=C(NCc1cccc2[nH]ccc12)C1CCC(=O)N(CCc2ccc(Cl)cc2)C1 (stereo not drawn)	none (no result: SMN2 splice enh, KinaseGlo FLuc)
Cc1cc(C(=O)COC(=O)c2nccnc2N)c(C)n1C	Rab9 promoter act 0.5µM, SMN2 splice enh 11µM, NPC1 promoter act 3.2µM, ELG1 genotoxic 6.5µM, FLuc modulator 9.5µM
COCCNc1oc(-c2ccc(Cl)cc2)nc1C#N	Rab9 promoter act inconclusive, SMN2 splice enh inconclusive, NPC1 promoter act inconclusive, ELG1 genotoxic inconclusive, FLuc modulator 11µM
COc1cc(/C=N/N(C)c2ccccc2)ccc1O	Rab9 promoter act inconclusive, SMN2 splice enh inconclusive, NPC1 promoter act inconclusive, ELG1 genotoxic 4.61µM, FLuc modulator 2.39µM
O=C(O)COc1ccc(/C=C/C(=O)c2ccc3ccccc3c2)cc1	FLuc modulator 0.95µM (no result: SMN2 splice enh, KinaseGlo FLuc)
C=CC[C@@H](CC(=O)NCCO)C(=O)NC[C@H](OC(=O)[C@@H](CC=C)Cc1ccc(F)cc1)c1ccccc1	none (no result: Rab9 promoter act, SMN2 splice enh, NPC1 promoter act, KinaseGlo FLuc, FLuc modulator)
CC(C)(C)NC(=O)C(Cc1ccccc1)N1C(=O)c2ccccc2C1=O (stereo not drawn)	none (no result: SMN2 splice enh, KinaseGlo FLuc)
